Source: PubChem BioAssay
This is a sample that favours compounds with a hit; in the whole collection about 19% have one here.
ELG1 repair inh: inhibitors of ELG1-dependent DNA repair in HEK293T cells | HEK293T ELG1-luciferase reporter, luminescence, 16 h; DNA damage induced by 5-fluorouridine | Potency, µM (top dose mostly 46.1 µM), most hits filed as inhibitors | 330,000 compounds, 2.3% hits; note: nearly all actives have a fitted effect of over 55% in size
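Overnight (16 hr) co-exposure of 2,000 cells/well to 5-fluorouridine and compound at 37 °C preceded detection. Luciferase was quantified via ONE-Glo luminescence; loss of signal denotes inhibition.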
TDP1 cell CPT: DT40-hTDP1 cell growth loss with CPT; chicken DT40 Tdp1-/-;hTDP1 cells + 20 nM CPT, ATP luminescence, 48 h; Potency, µM (titrated, usually from 46.2 µM), actives largely listed as inhibitors; 420,000 compounds, 12% hits; AID 686979; note: nearly all actives have a fitted effect of over 55% in size
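Chicken DT40 Tdp1-/- cells complemented with human TDP1, 400 cells/well, exposed to compounds plus 20 nM camptothecin for at least 48 h at 37 C; viability read as ATP content by CellTiter-Glo luminescence.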
TDP1 inh: inhibitors of human tyrosyl-DNA phosphodiesterase TDP1. recombinant TDP1, AlphaScreen DNA substrate cleavage. 350,000 compounds, 0.28% hits. AID 485290. Potency, µM (titrated, usually from 130 µM), hits mostly inhibitors; note: nearly all actives have a fitted effect of over 40% in size
Target sequence (Q9NUW8 whole entry, looked up): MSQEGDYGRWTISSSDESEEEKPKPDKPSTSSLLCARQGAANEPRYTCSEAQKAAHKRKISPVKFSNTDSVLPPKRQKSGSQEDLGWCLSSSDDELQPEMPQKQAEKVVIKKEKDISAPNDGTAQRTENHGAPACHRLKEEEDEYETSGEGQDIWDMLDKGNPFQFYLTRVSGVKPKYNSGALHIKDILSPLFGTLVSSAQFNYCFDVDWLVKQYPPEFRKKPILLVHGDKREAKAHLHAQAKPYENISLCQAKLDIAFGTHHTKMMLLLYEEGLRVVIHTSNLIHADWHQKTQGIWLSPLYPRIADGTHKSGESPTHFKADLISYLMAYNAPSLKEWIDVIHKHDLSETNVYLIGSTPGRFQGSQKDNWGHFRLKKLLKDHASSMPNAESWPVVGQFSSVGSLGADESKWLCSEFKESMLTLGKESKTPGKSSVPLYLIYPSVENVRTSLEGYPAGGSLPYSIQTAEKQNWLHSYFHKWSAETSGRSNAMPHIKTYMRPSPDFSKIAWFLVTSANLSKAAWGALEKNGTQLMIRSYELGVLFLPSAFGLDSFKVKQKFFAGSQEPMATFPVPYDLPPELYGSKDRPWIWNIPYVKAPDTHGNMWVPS
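Recombinant human Tdp1 (E. coli-expressed, 1 nM final) preincubated with compounds 15 min at room temperature, then 5'-biotin/3'-phosphotyrosine-FITC DNA substrate (15 nM final) added for 5 min. AlphaScreen beads (10 ug/ml final) added 10 min; cleavage lowers signal.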
IL1B secr inh: blocks inflammasome-driven IL-1 beta release. AID 743279. 360,000 compounds, 4.7% hits. THP-1 LPS/ATP IL-1B secretion, AlphaLISA, 16 h; stronger effect = lower value. activity change, % at 57.5 µM; in the data active = activity change below about -50%; inconclusive = mostly about -30% to -49%
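THP-1 cells pretreated 1 hr with compounds (up to 57.5 uM final), then stimulated with LPS (250 ng/mL final) plus ATP (1.25 mM final); secreted IL-1B measured by AlphaLISA after 16 hr, decreased signal indicating inhibition.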
DT40 TDP1 no CPT: qHTS for Inhibitors of human tyrosyl-DNA phosphodiesterase 1 (TDP1): qHTS in cells in absence of CPT | DT40 Tdp1-/- hTDP1 cells, no CPT, ATP luminescence, 48 h | Potency, µM (doses to about 46.2 µM), actives largely listed as inhibitors | 420,000 compounds, 15% hits | AID 686978, 2013; note: nearly all actives have a fitted effect of over 55% in size
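Chicken DT40 Tdp1-/- cells complemented with human TDP1, screened without camptothecin (DMSO vehicle only), 400 cells/well. Compounds pin-transferred, cells incubated at 37 °C for at least 48 hr. Growth read as ATP-dependent luminescence (CellTiter-Glo, 30 min at RT).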
Giardia killer: Giardia lamblia killing; activity change, % at 7.66 µM, hits read low; 340,000 compounds, 0.15% hits; AID 540267; Giardia lamblia trophozoite viability; in the data active = activity change below about -80%; inconclusive = between about -30% and that limit;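 note: parasites exposed to compound for two days anaerobically before the ATP read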
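Giardia trophozoites, 100 cells per well, were exposed to compounds for 48 hrs at 37 deg C under anaerobic conditions; viability was then read as ATP content by bioluminescence after 15-30 min at room temperature.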
Numbers stand for hits; [ ] = remark or other dose. Unless noted, calls come from the whole dose curve; as a rule, active = well fitted curve in the direction sought with a large enough effect; inconclusive = small, poorly fitted or top-dose-only effect, or another doubt; inactive = no such curve, though single readings can be large; an effect the other way counts as inactive or inconclusive.

`C[C@H](CO)N1C[C@H](C)[C@@H](CN(C)C(=O)Nc2ccc(C(F)(F)F)cc2)Oc2ccc(NS(=O)(=O)c3ccccc3)cc2C1=O` gave ELG1 repair inh inactive, TDP1 cell CPT 3.7µM, TDP1 inh inactive, IL1B secr inh inactive, DT40 TDP1 no CPT inconclusive and Giardia killer inactive.
C/C(=N/OC(=O)c1ccccc1)c1oc(C)nc1C was read as ELG1 repair inh inconclusive, TDP1 cell CPT inactive, TDP1 inh inactive, IL1B secr inh inactive, DT40 TDP1 no CPT inactive and Giardia killer inactive.
COc1ccc(Cl)cc1NC(=S)Nc1ccccc1C was read as ELG1 repair inh inactive, TDP1 cell CPT inconclusive, TDP1 inh inactive, IL1B secr inh inactive, DT40 TDP1 no CPT 23µM and Giardia killer inactive.
`O=Cc1cccc2ccc3cccc(C(=O)O)c3c12` gave TDP1 cell CPT inactive, IL1B secr inh inactive, DT40 TDP1 no CPT inactive and Giardia killer inactive.
Screening COc1ccccc1NC(=O)c1sc2nc(C)c(C(=O)Nc3ccc(C)cc3C)c(-c3ccc(Br)cc3)c2c1N returned TDP1 cell CPT inactive, TDP1 inh inactive and DT40 TDP1 no CPT inactive.
For COc1ccc(Cc2c(C(C)(C)C)nc3ccc(Cl)cn23)c(C)c1 the results were TDP1 cell CPT inconclusive, IL1B secr inh inactive and DT40 TDP1 no CPT inconclusive.
COc1ccc(-c2c(-c3ccccc3)c(C(=O)C(=O)NCCCN(C)C)n3ccc4cc(OC)c(OC)cc4c23)cc1OC was read as ELG1 repair inh inactive, TDP1 cell CPT 3.3µM, IL1B secr inh inactive, DT40 TDP1 no CPT 18µM and Giardia killer inactive.
For COc1cc(NC(=O)Cn2c(=O)n(C(C)C)c(=O)c3oc4ccccc4c32)cc(OC)c1 the results were TDP1 cell CPT inconclusive, TDP1 inh inactive and DT40 TDP1 no CPT inconclusive.
For Cn1ncc(Cl)c1C(=O)NCc1ccc(Cl)cc1 the results were ELG1 repair inh inconclusive, TDP1 cell CPT inconclusive, TDP1 inh inactive, IL1B secr inh inactive, DT40 TDP1 no CPT 8.2µM and Giardia killer inactive.
For CCCCCCCC1CC(/C(C)=N/NC(N)=O)OC1=O (stereo not drawn) the results were ELG1 repair inh inactive, TDP1 cell CPT 18.4µM, TDP1 inh inactive, IL1B secr inh inactive, DT40 TDP1 no CPT inconclusive and Giardia killer inactive.
`O=C(CN1C(=O)c2cccc3cccc1c23)NCc1ccc2c(c1)OCO2` gave ELG1 repair inh inactive, TDP1 cell CPT inactive, TDP1 inh inactive, IL1B secr inh inactive, DT40 TDP1 no CPT inactive and Giardia killer inactive.
Nc1ccc(C(=O)NN2C(=O)[C@H](Cl)C2c2ccc(Cl)cc2)cc1 (stereo partly drawn) was read as TDP1 cell CPT 3.7µM, IL1B secr inh -104, DT40 TDP1 no CPT 3.7µM and Giardia killer inactive.
COc1ccccc1N1CCN(C2CCCCC2NS(=O)(=O)c2ccc(Cl)cc2)CC1 (stereo not drawn) was read as ELG1 repair inh inconclusive, TDP1 cell CPT 23µM, TDP1 inh inactive, IL1B secr inh -72, DT40 TDP1 no CPT 23µM and Giardia killer inconclusive.
COC(=O)C1CCN(C(=O)COC(=O)c2cc(-c3ccccc3)nc3ccc(OC)cc23)CC1 was read as ELG1 repair inh 18µM, TDP1 cell CPT inconclusive, TDP1 inh 28µM, IL1B secr inh inactive, DT40 TDP1 no CPT inconclusive and Giardia killer inactive.
Screening Cc1ccc(-c2c(C)n3c4c(=O)n(C)c(=O)n(C)c4nc3n2-c2cccc(O)c2)cc1 returned TDP1 inh inactive.
For COc1ccc(NS(=O)(=O)c2cccc(C(=O)N3CCN(c4ccccc4O)CC3)c2)cc1 the results were ELG1 repair inh inconclusive, TDP1 cell CPT inconclusive, TDP1 inh inactive[0.505 µM], IL1B secr inh inactive, DT40 TDP1 no CPT inconclusive and Giardia killer inactive.
`Cc1ccc(S(=O)(=O)N(C)C[C@@H]2OCCCC[C@@H](C)Oc3ccc(NS(=O)(=O)c4c(C)noc4C)cc3C(=O)N([C@H](C)CO)C[C@@H]2C)cc1` gave TDP1 cell CPT 16µM, IL1B secr inh inactive and DT40 TDP1 no CPT 12µM.
`Cc1nc2c(-c3ccccc3)c[nH]n2c(=O)c1Cc1ccccc1` gave ELG1 repair inh inconclusive, TDP1 cell CPT 23µM, TDP1 inh inactive, IL1B secr inh inactive, DT40 TDP1 no CPT 23µM and Giardia killer inactive.
For CCCCC[C@H](O)/C=C/C1C(=O)C=C[C@H]1C/C=C\CCCC(=O)OC (stereo partly drawn) the results were TDP1 cell CPT 5.8µM, IL1B secr inh -101.9, DT40 TDP1 no CPT 7.31µM and Giardia killer inactive.
`CC(C)(C)c1nnc2sc(SCC(=O)N3CCCc4ccccc43)nn2c1=O` gave ELG1 repair inh inactive, TDP1 cell CPT inconclusive, TDP1 inh inactive, IL1B secr inh inactive, DT40 TDP1 no CPT 23.1µM and Giardia killer inactive.
Screening C=CCN(CC=C)C(=S)Nc1ccc(OC)c(OC)c1 returned ELG1 repair inh inactive, TDP1 cell CPT inactive, TDP1 inh inactive, IL1B secr inh inactive, DT40 TDP1 no CPT inactive and Giardia killer inactive.
Screening CN(C)/C=N/n1cnc2ccccc2c1=O returned ELG1 repair inh inactive, TDP1 cell CPT inactive, IL1B secr inh inactive, DT40 TDP1 no CPT inactive and Giardia killer inactive.
`N=c1c(C(=O)NCC2CCCO2)cc2c(=O)n3ccccc3nc2n1Cc1cccnc1` (stereo not drawn) gave ELG1 repair inh inactive, TDP1 cell CPT inactive, TDP1 inh inactive, IL1B secr inh inactive, DT40 TDP1 no CPT inactive and Giardia killer inactive.
For COc1ccc(C2=CC(c3ccccc3F)n3ncc(C(=O)Nc4ccc(C)cc4)c3N2)cc1 (stereo not drawn) the results were TDP1 cell CPT 5.17µM, TDP1 inh inactive and DT40 TDP1 no CPT 20.6µM.
For O=C(NC(CO)(CO)CO)[C@@H]1CCCN1S(=O)(=O)c1cccc2cccnc12 the results were ELG1 repair inh inactive, TDP1 cell CPT inactive, TDP1 inh inactive, IL1B secr inh inactive, DT40 TDP1 no CPT inactive and Giardia killer inactive.
